Whole data set: some 33,000 sequences, median “E-score (-0.5 to 0.5)” near -0.035, cut for the highest 2% near 0.35. The sample as a whole holds a higher share of the highest values than the screen did.
Target: T1, Pdr3 (UniProt P33200)
T1 sequence: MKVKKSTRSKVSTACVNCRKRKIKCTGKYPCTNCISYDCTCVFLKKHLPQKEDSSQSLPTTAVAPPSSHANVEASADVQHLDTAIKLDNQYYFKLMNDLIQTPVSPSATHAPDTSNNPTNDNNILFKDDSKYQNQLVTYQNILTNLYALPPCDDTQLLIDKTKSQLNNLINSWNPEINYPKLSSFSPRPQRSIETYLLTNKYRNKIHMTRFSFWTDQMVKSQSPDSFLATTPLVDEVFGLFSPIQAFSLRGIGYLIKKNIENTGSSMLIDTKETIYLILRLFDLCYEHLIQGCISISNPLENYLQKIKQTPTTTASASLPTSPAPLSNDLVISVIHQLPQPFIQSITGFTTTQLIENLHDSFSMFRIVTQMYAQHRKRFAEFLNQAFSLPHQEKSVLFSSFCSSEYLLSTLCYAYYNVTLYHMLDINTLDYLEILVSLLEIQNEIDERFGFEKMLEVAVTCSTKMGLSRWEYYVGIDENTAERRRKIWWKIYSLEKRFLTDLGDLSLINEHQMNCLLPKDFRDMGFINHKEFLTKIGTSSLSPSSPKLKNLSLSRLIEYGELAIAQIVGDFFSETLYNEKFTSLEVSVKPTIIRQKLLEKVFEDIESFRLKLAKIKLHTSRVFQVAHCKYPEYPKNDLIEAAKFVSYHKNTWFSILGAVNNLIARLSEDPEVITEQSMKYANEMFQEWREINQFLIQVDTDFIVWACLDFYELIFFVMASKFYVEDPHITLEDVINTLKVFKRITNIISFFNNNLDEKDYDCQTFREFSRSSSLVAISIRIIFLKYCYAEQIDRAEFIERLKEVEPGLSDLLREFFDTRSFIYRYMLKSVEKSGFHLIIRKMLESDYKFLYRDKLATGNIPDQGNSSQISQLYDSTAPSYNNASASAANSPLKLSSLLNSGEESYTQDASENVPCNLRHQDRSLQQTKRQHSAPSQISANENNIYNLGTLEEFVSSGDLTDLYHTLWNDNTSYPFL
Assay: PBM E-score (8-mer binding enrichment) (E-score (-0.5 to 0.5)); higher = stronger / more preferred TF binding
Conditions: protein concentration: 200 nM; construct: GST-full length
Protocol: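 Universal 'all 10-mer' protein binding microarrays (Agilent AMADID 015681) probed with GST-tagged S. cerevisiae TFs (full-length or DBD) made by in vitro transcription/translation (PURExpress), about 100-200 nM. Bound TF was detected with fluorescent anti-GST. Each ungapped 8-mer (which stands for itself and its reverse complement) is scored by the PBM enrichment score (E-score), a modified Wilcoxon-Mann-Whitney statistic from -0.5 to +0.5, computed with the Universal PBM Analysis Suite. Scale: above 0.35 generally sequence-specific binding.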

Row | Sequence | PBM E-score
1 | CTACGGAC | 0.0596
2 | CGTTCGAG | -0.0996
3 | ACTCAGCC | -0.146
4 | ACCGGGAA | 0.309
5 | AAACGGTA | 0.172
6 | AACCGGGG | 0.199
7 | GTTGCCTA | 0.0329
8 | AGTCCGCA | 0.203
9 | AATCATGT | -0.0895
10 | ACCGCGGC | 0.399
11 | ACCGGAGC | 0.356
12 | GGCGGGAC | 0.295
13 | CCGTCGGC | 0.285
14 | CCGTTTTC | 0.202
15 | GAGGCTGA | -0.305
16 | GTCCGGAC | 0.481
17 | AGTCCGGA | 0.422
18 | AATCCGTC | 0.314
19 | GCGGGCCA | 0.0261
20 | ATGCGCGG | 0.355
21 | GGCCGGCA | 0.367
22 | CCTCCGCG | 0.445
23 | GAACCCTA | -0.0298
24 | CGGCTCGA | 0.174
25 | AAGGCATC | -0.216

Row | Sequence | PBM E-score
26 | GTGCAAAA | -0.168
27 | AAACCAGG | -0.0534
28 | ACCCCGGC | 0.153
29 | ATTTTCCA | 0.122
30 | CGGAATTC | 0.434
31 | ACTCCATA | -0.0901
32 | CGGATCGC | 0.279
33 | AAGACAAA | -0.103
34 | ATAAATAC | 0.176
35 | AGGGACAG | -0.3
36 | AGGTTCCA | -0.018
37 | AACCCGCC | 0.165
38 | CGACCTCC | 0.208
39 | TAGGGGAA | -0.157
40 | ACCGGAAG | 0.42
41 | CGCGTCCG | 0.272
42 | GGGCCGGA | 0.318
43 | CCGCCGCC | 0.244
44 | ATCATTGA | -0.0198
45 | GTGCAGTA | -0.0405
46 | ATGTCTAG | -0.064
47 | CCGGCTTA | 0.356
48 | AACACGGC | 0.154
49 | ATCCGGTC | 0.215
50 | GAATCACC | -0.027

Row | Sequence | PBM E-score
51 | AAGAGTTC | -0.178
52 | CATGAACG | -0.0457
53 | CGGAACCC | 0.477
54 | TACCGGAA | 0.44
55 | ATTGTCGG | 0.193
56 | GGGTCCGA | 0.234
57 | CACGGGCC | 0.196
58 | GCGGGGCA | 0.129
59 | CCCGGCGA | 0.296
60 | AACCAGAG | -0.12
61 | AACTGTAG | -0.124
62 | GGTTCCCA | -0.0344
63 | CGCATGAG | -0.164
64 | TCGCGGCA | 0.174
65 | ATGACGGC | 0.141
66 | TCGCTTCA | -0.114
67 | ATGGAAGC | 0.179
68 | CAGCCGGG | 0.229
69 | CCGGGGGC | 0.235
70 | ACGGATCT | 0.271
71 | GGAACTAA | 0.296
72 | CCGATGGC | 0.175
73 | CTCCACGA | -0.144
74 | ACGGACCA | 0.359
75 | AGCCTCGG | 0.156

Row | Sequence | PBM E-score
76 | ACCGCGCT | 0.139
77 | CGTTCGGC | 0.171
78 | CTCGCTCC | 0.0762
79 | GGCGGATA | 0.287
80 | AATCCGGC | 0.302
81 | AGTTCCAC | -0.00065
82 | GCGGGCAC | 0.216
83 | AGCCGGGA | 0.3
84 | ACCGGCTC | 0.122
85 | ACGGAGTA | 0.297
86 | GACCTACC | 0.0277
87 | GAGCATTA | -0.0816
88 | CAGGGATA | -0.193
89 | AGCCGCGA | 0.187
90 | ACAACTTC | 0.167
91 | GATCCAAA | 0.064
92 | CGCGGCGC | 0.398
93 | AGGCGTAC | -0.182
94 | ACGCTTCG | 0.00401
95 | GTGGCGAA | 0.106
96 | GGTGCGCA | 0.191
97 | CCCGTTCC | 0.347
98 | GGGAAGTA | 0.097
99 | CCTAGTCG | -0.23
100 | CCGTGTCA | 0.24

Row | Sequence | PBM E-score
101 | CCGCGGGC | 0.484
102 | ACCCGTAT | 0.0405
103 | AGTTGGTA | -0.111
104 | CCAGAAGG | -0.0321
105 | CCAGTTCC | 0.318
106 | AGGAAAAG | 0.0387
107 | ACCACGGG | 0.205
108 | ATAGCCCG | 0.0917
109 | GCGGCGCC | 0.353
110 | CCGCTCCG | 0.378
111 | GGGGATGA | 0.0246
112 | AAAAGATC | -0.0361
113 | AGGGTGTG | -0.0975
114 | TGCATAAA | -0.00866
115 | ATCGGAAC | 0.469
116 | ATGTTCAG | -0.207
117 | ATCCCGGC | 0.419
118 | AACACGGA | 0.374
119 | TAAACCAA | -0.263
120 | GTGCGGCA | 0.0901
121 | CCTCGAAA | -0.114
122 | TATTTACA | -0.097
123 | ACGGGAAC | 0.33
124 | CCCCGGGG | 0.412
125 | AATAGCGT | 0.0358

Row | Sequence | PBM E-score
126 | GTACCGTA | 0.029
127 | TACGGAGA | 0.178
128 | CGGGAAAG | 0.281
129 | CAAGGAAA | 0.00732
130 | GGGCGGAC | 0.373
131 | CCGTACGA | 0.00505
132 | CACAGAGG | -0.0837
133 | CCGGATCA | 0.389
134 | TCACGGCA | 0.193
135 | AACGGACG | 0.241
136 | CGCCCTCC | 0.0638
137 | ACATTTAT | -0.248
138 | ACACAAGC | 0.0653
139 | CGAGTCGC | -0.0735
140 | AGGCCGGC | 0.291
141 | CCGCCCCC | 0.0913
142 | CGCGGACC | 0.437
143 | AAAACTCT | -0.109
144 | TCCGGCAA | 0.356
145 | CTAGGACA | -0.0782
146 | CGCCGGAA | 0.45
147 | GCACGGAC | 0.356
148 | CCGGCCGC | 0.317
149 | CCGCTCCC | 0.151
150 | CATCCGGC | 0.295

Row | Sequence | PBM E-score
151 | CAAAAAAA | 0.211
152 | TCGAGAAA | -0.197
153 | GCCGCATA | 0.237
154 | AGGGCGGA | 0.285
155 | GATCGGTA | 0.146
156 | GACAAGGA | -0.0759
157 | CAAACGGA | 0.37
158 | ACGGCCTA | 0.131
159 | AAGGAAGC | -0.0529
160 | AGTCCGCC | 0.324
161 | CTCTATGC | -0.0609
162 | CCCCACGA | -0.0538
163 | GGCCCCGA | 0.181
164 | ATTTTCCC | 0.151
165 | ACGGAATA | 0.445
166 | ATTCCGCC | 0.417
167 | GCACGGCC | 0.21
168 | AACCCGGG | 0.424
169 | GTCCGGTA | 0.181
170 | CGTGCAGA | -0.148
171 | ATTCCGAC | 0.413
172 | GAAGGAAA | -0.00233
173 | ACCCCGGA | 0.352
174 | GGTTCCAA | 0.273
175 | GTTCGGCA | 0.054

Row | Sequence | PBM E-score
176 | CGGGACAC | 0.245
177 | ATCGGAAT | 0.43
178 | CGATTCCG | 0.466
179 | AGCTTCCA | 0.0336
180 | CGATTCGA | 0.143
181 | CTTCGGTA | -0.0957
182 | ATCACGGC | 0.218
183 | CCTCCCGA | 0.103
184 | AAATCTAT | -0.00749
185 | ATCAAAGC | 0.0706
186 | GAAACGGA | 0.395
187 | AGCCCTCA | -0.248
188 | CATAACCG | 0.135
189 | TCCCGGCA | 0.323
190 | ATGAGCTG | -0.0649
191 | ATCCTATC | 0.0308
192 | GCAAGCCC | -0.0061
193 | CCGGACTA | 0.333
194 | ATTCCGCA | 0.379
195 | AATCGGAG | 0.276
196 | AATGAGGA | -0.177
197 | CGGAAAGA | 0.428
198 | ATCAGTCA | 0.0413
199 | AACGGGAT | 0.364
200 | TCCCATCA | -0.209

Row | Sequence | PBM E-score
201 | ACCCGGAG | 0.38
202 | GGTCGACC | 0.38
203 | ACGTCCCG | 0.279
204 | CCGAATCC | 0.336
205 | ACATATTA | -0.0563
206 | ACGGACCC | 0.344
207 | CTGAATGC | -0.0711
208 | CACCGGAC | 0.341
209 | TATCGAGA | -0.0727
210 | AGCGGGCC | 0.057
211 | TCCGTCAA | 0.375
212 | TCGGAGAA | 0.225
213 | CCCAAACA | -0.0368
214 | GGACAACC | 0.0553
215 | AGGCGGAA | 0.35
216 | CCGGATAC | 0.351
217 | AAATTGCG | 0.0648
218 | CGGGAAGC | 0.282
219 | CGCAAATA | 0.125
220 | ATGACCAA | -0.0317
221 | AGCCGTAT | 0.0899
222 | CCGGACGA | 0.36
223 | AGAGCAAC | -0.197

— the supplement of paper PMC3334620
